Assay results published in PubChem BioAssay (EPA / NIEHS).
Activity calls are given as the source filed them. The calls were made as follows: active = hit-call score of the fitted dose curve at least 0.9, where 1 is the maximum; inactive = score below 0.9.

Columns and labels:
[1] = biological target: Transcription factor E2F1 (Homo sapiens) (UniProt Q01094); test: ATG_E2F_CIS: Attagene CIS-FACTORIAL HepG2 Assay for human E2F Transcription Factor 1 (AID 2282935); details: HepG2 Attagene cis-reporter, E2F reporter RNA transcripts; actives raise or lower the signal
Outline: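 Measures reporter transcript levels via RT-PCR with capillary electrophoresis detection in HepG2 cells harboring cis-regulated reporter units; 24 h post-dose; bidirectional curve fitting with DMSO as baseline.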

[2] = ATG_M_61_CIS: Attagene CIS-FACTORIAL HepG2 Assay for M61 Transcription Factor (Internal Marker) (AID 2282937); details: HepG2 Attagene CIS-FACTORIAL M61 internal marker reporter; actives raise or lower the signal
Outline: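 HepG2 cells transiently transfected with multiplexed cis-promoter reporter units reporting endogenous transcription factor activity, measured 24 h after dosing. Reporter mRNA quantified by RT-PCR and capillary electrophoresis; bidirectional fit against DMSO baseline.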

[3] = ATG_EGR_CIS: Attagene CIS-FACTORIAL HepG2 Assay for human Early Growth Response 1 (EGR1) (AID 2282938); details: HepG2 Attagene CIS-FACTORIAL EGR reporter mRNA; actives raise or lower the signal
Outline: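 HepG2 cells transiently transfected with cis-element-driven multiplexed reporter units, dosed for 24 h. EGR1-element reporter mRNA quantified by RT-PCR, 6-FAM labelling, HpaI digestion and capillary electrophoresis; bidirectional fit versus DMSO.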

[4] = ATG_M_19_CIS: Attagene CIS-FACTORIAL HepG2 Assay for M19 Transcription Factor (Internal Marker) (AID 2282939); details: HepG2 Attagene CIS-FACTORIAL M19 internal marker reporter; actives raise or lower the signal
Outline: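 Signals come from fluorescence of labelled reporter-specific PCR fragments resolved by capillary electrophoresis, following 24 h treatment of HepG2 cells transfected with cis-promoter reporter units; activity was fitted in both directions relative to DMSO.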

[5] = ATG_ERE_CIS: Attagene CIS-FACTORIAL HepG2 Assay for Estrogen Response Element (ERE) (AID 2282940); details: HepG2 ERE cis-reporter, Attagene RNA transcript; actives raise or lower the signal
Outline: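 Fluorescence of capillary-separated, FAM-labelled reporter cDNA fragments indicates reporter mRNA levels in HepG2 cells exposed to chemicals for 24 h. Transient transfection with cis-regulated units; data fitted in both directions against DMSO.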

[6] = ATG_Ets_CIS: Attagene CIS-FACTORIAL HepG2 Assay for human Erythroblast Transformation Specific (ETS) (AID 2282941); details: HepG2 ETS cis-reporter transcription, actives raise or lower the signal
Outline: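 HepG2 cells transiently transfected with cis-promoter reporter transcription units were dosed for 24 h; reporter mRNA was measured by RT-PCR, 6-FAM primer extension, HpaI digestion and capillary electrophoresis, with bidirectional fitting against DMSO baseline.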

[7] = biological target: Hepatocyte nuclear factor 3-beta (Homo sapiens) (UniProt Q9Y261); test: ATG_FoxA2_CIS: Attagene CIS-FACTORIAL HepG2 Assay for human Forkhead box A2 (FOXA2) (AID 2282942); details: HepG2 cis-reporter transcription factor activity, 24 h; actives raise or lower the signal
Outline: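 HepG2 transiently transfected with a multiplexed cis-promoter reporter library read endogenous FOXA2 activity. After 24 h compound exposure, reporter mRNA was quantified by RT-PCR, HpaI digestion and capillary electrophoresis. Bidirectional fit against DMSO.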

[8] = ATG_FoxO_CIS: Attagene CIS-FACTORIAL HepG2 Assay for human Forkhead box O (FoxO) (AID 2282943); details: HepG2 Attagene cis-reporter, FoxO element, mRNA; actives raise or lower the signal
Outline: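 HepG2 cells transiently transfected with cis-element-driven reporter units report endogenous FoxO activity. After 24 h chemical exposure, reporter mRNA quantified by RT-PCR, fluorescent labeling, HpaI digestion and capillary electrophoresis; bidirectional fit versus DMSO.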

[9] = ATG_GLI_CIS: Attagene CIS-FACTORIAL HepG2 Assay for human Zinc Finger Protein GLI1 (AID 2282945); details: HepG2, Attagene cis-factorial reporter mRNA, GLI element; actives raise or lower the signal
Outline: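 Transiently transfected HepG2 cells report endogenous transcription factor activity via cis-element-driven reporter units. After 24 h compound exposure, reporter mRNA was measured by RT-PCR with capillary electrophoresis; bidirectional fitting against DMSO baseline.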

[10] = ATG_GRE_CIS: Attagene CIS-FACTORIAL HepG2 Assay for human Glucocorticoid Response Elements (GRE) (AID 2282947); details: HepG2 GRE cis-reporter, Attagene multiplex mRNA; actives raise or lower the signal
Outline: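 Endogenous transcription factor activity is read through cis-element reporter constructs transiently transfected into HepG2 cells. After 24 h treatment, labelled RT-PCR products are resolved by capillary electrophoresis; DMSO sets baseline for bidirectional curve fitting.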

[11] = ATG_ISRE_CIS: Attagene CIS-FACTORIAL HepG2 Assay for human Interferon Regulatory Factor 1 (IRF1) binding to an Interferon-Stimulated Response Element (ISRE) (AID 2282948); details: HepG2 ISRE cis-reporter (Attagene), mRNA transcription readout; actives raise or lower the signal
Outline: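 HepG2 cells transiently transfected with multiplexed cis-promoter reporter units; after 24 h compound exposure, reporter mRNA quantified by RT-PCR, FAM labelling, HpaI digestion and capillary electrophoresis. Bidirectional fit versus DMSO baseline.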

[12] = ATG_M_32_CIS: Attagene CIS-FACTORIAL HepG2 Assay for M32 Transcription Factor (Internal Marker) (AID 2282949); details: HepG2 Attagene cis-factorial M32 reporter, mRNA; actives raise or lower the signal;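 also: background control marker of the multiplexed CIS panel rather than a real target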
Outline: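 Following 24 h chemical exposure of HepG2 cells transiently expressing cis-promoter reporter constructs, reporter transcript levels were determined by RT-PCR with fluorescent labelling and capillary electrophoresis, then fitted bidirectionally against DMSO.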

[13] = ATG_M_06_CIS: Attagene CIS-FACTORIAL HepG2 Assay for M06 Transcription Factor (Internal Marker) (AID 2282950); details: HepG2 Attagene CIS-FACTORIAL M06 internal marker reporter; actives raise or lower the signal
Outline: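 HepG2 liver cells, 24 h exposure. Reporter transcripts from transfected cis-element constructs quantified by RT-PCR/capillary electrophoresis fluorescence. Bidirectional curve fit against DMSO.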

[14] = biological target: Hypoxia-inducible factor 1-alpha (Homo sapiens) (UniProt Q16665); test: ATG_HIF1a_CIS: Attagene CIS-FACTORIAL HepG2 Assay for human Hypoxia Inducible Factor 1 (HIF1A) (AID 2282951); details: HepG2 Attagene cis-factorial HIF1a reporter transcription; actives raise or lower the signal
Outline: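 HepG2 cells transiently transfected with multiple cis-regulated reporter transcription units measure endogenous transcription factor activity. After 24 h exposure, reporter mRNA is quantified by RT-PCR with 6-FAM labelling, HpaI digestion and capillary electrophoresis. Bidirectional fitting against DMSO.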

[15] = biological target: Hepatocyte nuclear factor 6 (Homo sapiens) (UniProt Q9UBC0); test: ATG_HNF6_CIS: Attagene CIS-FACTORIAL HepG2 Assay for human Hepatocyte Nuclear Factor 6 (HNF6) (AID 2282952); details: HepG2 Attagene cis-factorial HNF6 reporter transcription; actives raise or lower the signal
Outline: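 Transiently transfected HepG2 cells expressing cis-regulated reporter transcription units were exposed to chemical for 24 h in a 24-well format. Reporter transcript abundance was determined by fluorescence capillary electrophoresis.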

[16] = biological target: Heat shock factor protein 1 (Homo sapiens) (UniProt Q00613); test: ATG_HSE_CIS: Attagene CIS-FACTORIAL HepG2 Assay for human Heat Shock Transcription Factor 1 (HSE) (AID 2282953); details: HepG2 HSE cis-reporter, Attagene RNA transcription; actives raise or lower the signal
Outline: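 Endogenous transcription factor activity captured via cis-promoter reporter units transfected into HepG2; treatment lasted 24 h. Fluorescence intensity of reporter fragments analysed with bidirectional curve fitting, DMSO baseline.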

[17] = ATG_MRE_CIS: Attagene CIS-FACTORIAL HepG2 Assay for human Metal Responsive Element (MRE) (AID 2282954); details: HepG2 MRE cis-reporter transcription, Attagene multiplex; actives raise or lower the signal
Outline: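 Fluorescent reporter fragments separated by capillary electrophoresis give mRNA induction for the MRE unit after 24 h treatment of transfected HepG2 cells. Endogenous transcription-factor activity is read; DMSO serves as negative control and baseline.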

[18] = ATG_E_Box_CIS: Attagene CIS-FACTORIAL HepG2 Assay for human Enhancer Box (E-box) (AID 2282936); details: HepG2 E-box cis-reporter transcription, actives raise or lower the signal
Outline: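 First, HepG2 cells receive multiple cis-regulated reporter constructs by transient transfection. Next, chemicals are applied for 24 h. Finally, reporter mRNA is quantified via RT-PCR and capillary electrophoresis, with DMSO as baseline.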

[19] = ATG_GATA_CIS: Attagene CIS-FACTORIAL HepG2 Assay for human GATA Binding Protein (AID 2282944); details: HepG2 GATA cis-element reporter, Attagene multiplex mRNA; actives raise or lower the signal
Outline: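 After transfecting HepG2 cells with multiple cis-regulated reporter units, chemicals are dosed for 24 h; isolated RNA undergoes RT-PCR and fluorescent labeling before capillary electrophoresis, with activity expressed against DMSO.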

Sequence of Hepatocyte nuclear factor 6 (Homo sapiens) (Q9UBC0 whole entry, looked up): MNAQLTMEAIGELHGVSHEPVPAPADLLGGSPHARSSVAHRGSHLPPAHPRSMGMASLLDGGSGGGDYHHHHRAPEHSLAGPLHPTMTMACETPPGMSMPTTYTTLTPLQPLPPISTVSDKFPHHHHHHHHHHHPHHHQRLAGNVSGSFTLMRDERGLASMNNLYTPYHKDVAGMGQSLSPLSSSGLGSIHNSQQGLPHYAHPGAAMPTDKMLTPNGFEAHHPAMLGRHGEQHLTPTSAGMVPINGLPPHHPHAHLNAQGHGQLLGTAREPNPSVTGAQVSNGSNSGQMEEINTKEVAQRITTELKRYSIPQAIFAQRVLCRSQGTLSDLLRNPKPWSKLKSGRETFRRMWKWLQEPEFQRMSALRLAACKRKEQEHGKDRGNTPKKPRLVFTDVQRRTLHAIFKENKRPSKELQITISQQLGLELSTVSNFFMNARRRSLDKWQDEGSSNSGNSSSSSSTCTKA
Sequence of Hypoxia-inducible factor 1-alpha (Homo sapiens) (Q16665 whole entry, looked up): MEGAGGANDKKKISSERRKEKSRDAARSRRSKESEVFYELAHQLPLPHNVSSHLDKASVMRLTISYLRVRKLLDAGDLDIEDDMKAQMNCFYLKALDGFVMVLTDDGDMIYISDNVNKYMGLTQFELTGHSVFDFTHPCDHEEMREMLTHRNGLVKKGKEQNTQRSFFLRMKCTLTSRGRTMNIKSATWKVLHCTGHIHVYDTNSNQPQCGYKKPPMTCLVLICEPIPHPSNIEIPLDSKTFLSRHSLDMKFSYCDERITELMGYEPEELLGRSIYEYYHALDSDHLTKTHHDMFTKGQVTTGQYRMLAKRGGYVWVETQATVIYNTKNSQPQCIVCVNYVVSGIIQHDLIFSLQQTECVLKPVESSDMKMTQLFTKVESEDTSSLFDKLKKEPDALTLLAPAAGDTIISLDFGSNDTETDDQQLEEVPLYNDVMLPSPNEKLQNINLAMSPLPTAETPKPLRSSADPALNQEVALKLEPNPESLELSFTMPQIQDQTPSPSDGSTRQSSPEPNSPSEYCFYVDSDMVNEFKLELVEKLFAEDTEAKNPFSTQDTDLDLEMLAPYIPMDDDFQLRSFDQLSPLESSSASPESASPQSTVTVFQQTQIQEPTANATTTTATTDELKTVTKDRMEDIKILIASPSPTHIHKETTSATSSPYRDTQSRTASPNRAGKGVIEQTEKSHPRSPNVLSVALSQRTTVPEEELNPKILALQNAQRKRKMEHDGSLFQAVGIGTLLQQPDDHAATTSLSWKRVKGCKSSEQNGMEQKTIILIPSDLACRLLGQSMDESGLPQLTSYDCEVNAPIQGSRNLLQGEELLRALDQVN
Sequence of Hepatocyte nuclear factor 3-beta (Homo sapiens) (Q9Y261 whole entry, looked up): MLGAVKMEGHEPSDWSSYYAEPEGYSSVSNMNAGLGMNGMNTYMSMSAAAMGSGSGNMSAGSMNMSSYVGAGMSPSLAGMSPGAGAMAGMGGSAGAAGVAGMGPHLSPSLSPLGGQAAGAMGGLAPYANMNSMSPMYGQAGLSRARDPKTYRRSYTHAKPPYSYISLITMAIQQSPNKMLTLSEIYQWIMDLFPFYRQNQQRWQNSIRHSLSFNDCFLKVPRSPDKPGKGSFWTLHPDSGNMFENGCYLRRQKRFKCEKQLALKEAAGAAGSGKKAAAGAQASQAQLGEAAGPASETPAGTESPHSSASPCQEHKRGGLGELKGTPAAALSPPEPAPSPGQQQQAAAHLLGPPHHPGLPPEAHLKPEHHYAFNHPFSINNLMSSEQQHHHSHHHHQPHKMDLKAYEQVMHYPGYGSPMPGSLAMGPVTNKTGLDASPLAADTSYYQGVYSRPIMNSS
Sequence of Heat shock factor protein 1 (Homo sapiens) (Q00613 whole entry, looked up, the tested form may be a part): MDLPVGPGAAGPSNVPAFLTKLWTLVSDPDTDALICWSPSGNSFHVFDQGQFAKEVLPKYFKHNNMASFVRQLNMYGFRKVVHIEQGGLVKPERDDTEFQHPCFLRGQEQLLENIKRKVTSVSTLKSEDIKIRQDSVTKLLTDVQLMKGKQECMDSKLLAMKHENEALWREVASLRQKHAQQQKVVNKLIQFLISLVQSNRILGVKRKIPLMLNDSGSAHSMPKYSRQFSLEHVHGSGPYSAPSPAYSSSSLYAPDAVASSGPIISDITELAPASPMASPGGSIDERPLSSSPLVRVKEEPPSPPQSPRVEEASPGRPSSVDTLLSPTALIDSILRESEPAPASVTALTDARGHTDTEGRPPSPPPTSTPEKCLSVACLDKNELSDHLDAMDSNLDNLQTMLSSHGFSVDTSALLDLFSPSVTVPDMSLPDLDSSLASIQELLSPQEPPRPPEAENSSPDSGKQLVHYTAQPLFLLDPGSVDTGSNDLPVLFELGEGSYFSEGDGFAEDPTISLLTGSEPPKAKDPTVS
Sequence of Transcription factor E2F1 (Homo sapiens) (Q01094 whole entry, looked up): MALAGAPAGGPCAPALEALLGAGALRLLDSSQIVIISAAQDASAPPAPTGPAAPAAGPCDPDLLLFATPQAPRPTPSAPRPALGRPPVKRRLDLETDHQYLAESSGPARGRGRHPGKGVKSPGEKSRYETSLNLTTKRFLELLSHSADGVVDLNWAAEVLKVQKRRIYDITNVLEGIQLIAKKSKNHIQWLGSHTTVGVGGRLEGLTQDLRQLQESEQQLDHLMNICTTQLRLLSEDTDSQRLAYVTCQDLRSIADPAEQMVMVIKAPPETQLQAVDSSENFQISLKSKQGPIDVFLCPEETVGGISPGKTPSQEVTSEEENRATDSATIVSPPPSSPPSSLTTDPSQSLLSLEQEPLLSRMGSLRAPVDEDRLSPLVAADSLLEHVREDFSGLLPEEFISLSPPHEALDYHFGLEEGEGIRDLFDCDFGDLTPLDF

CCCCCCCCCCCCCC(=O)OCC
outcome [1]: inactive
outcome [2]: inactive
outcome [3]: inactive
outcome [4]: inactive
outcome [5]: inactive
outcome [6]: inactive
outcome [7]: inactive
outcome [8]: inactive
outcome [9]: inactive
outcome [10]: inactive
outcome [11]: inactive
outcome [12]: inactive
outcome [13]: inactive
outcome [14]: inactive
outcome [15]: inactive
outcome [16]: inactive
outcome [17]: inactive

NC(=O)c1cnccn1
outcome [18]: inactive
outcome [2]: inactive
outcome [3]: inactive
outcome [4]: inactive
outcome [5]: inactive
outcome [6]: inactive
outcome [7]: inactive
outcome [8]: inactive
outcome [19]: inactive
outcome [9]: inactive
outcome [10]: inactive
outcome [11]: inactive
outcome [12]: inactive
outcome [13]: inactive
outcome [15]: inactive
outcome [16]: inactive
outcome [17]: inactive

CC(C)=CC(=O)O
outcome [18]: inactive
outcome [2]: inactive
AC50 [5]: 7.06 µM (active)
outcome [6]: inactive
outcome [7]: inactive
outcome [8]: inactive
outcome [19]: inactive
outcome [9]: inactive
outcome [12]: inactive
outcome [13]: inactive
outcome [15]: inactive
outcome [16]: inactive
outcome [17]: inactive

CCO[Si](CC)(OCC)OCC
outcome [18]: inactive
outcome [2]: inactive
outcome [3]: inactive
outcome [5]: inactive
outcome [6]: inactive
outcome [7]: inactive
outcome [8]: inactive
outcome [19]: inactive
outcome [9]: inactive
outcome [11]: inactive
outcome [12]: inactive
outcome [13]: inactive
outcome [14]: inactive
outcome [15]: inactive
outcome [16]: inactive
outcome [17]: inactive

CCOC(=O)CC1(C)OCC(C)O1 (stereo unspecified)
outcome [18]: inactive
outcome [2]: inactive
outcome [3]: inactive
outcome [5]: inactive
outcome [6]: inactive
outcome [7]: inactive
outcome [8]: inactive
outcome [19]: inactive
outcome [9]: inactive
outcome [11]: inactive
outcome [12]: inactive
outcome [13]: inactive
outcome [14]: inactive
outcome [15]: inactive
outcome [16]: inactive
outcome [17]: inactive

CCCCCCCC1CCCC1=O (stereo unspecified)
outcome [18]: inactive
outcome [2]: inactive
outcome [3]: inactive
outcome [5]: inactive
outcome [6]: inactive
outcome [7]: inactive
outcome [8]: inactive
outcome [19]: inactive
outcome [9]: inactive
outcome [11]: inactive
outcome [12]: inactive
outcome [13]: inactive
outcome [14]: inactive
outcome [15]: inactive
outcome [16]: inactive
outcome [17]: inactive

ClCCOCCOCCCl
outcome [18]: inactive
outcome [2]: inactive
outcome [3]: inactive
outcome [4]: inactive
outcome [5]: inactive
outcome [6]: inactive
outcome [7]: inactive
outcome [8]: inactive
outcome [19]: inactive
outcome [9]: inactive
outcome [11]: inactive
outcome [12]: inactive
outcome [13]: inactive
outcome [15]: inactive
outcome [16]: inactive

Cc1cc(N)n(-c2ccccc2)n1
outcome [18]: inactive
outcome [2]: inactive
outcome [3]: inactive
outcome [4]: inactive
outcome [6]: inactive
outcome [7]: inactive
outcome [8]: inactive
outcome [19]: inactive
outcome [9]: inactive
outcome [12]: inactive
outcome [13]: inactive
outcome [14]: inactive
outcome [15]: inactive
outcome [16]: inactive
outcome [17]: inactive

CCC(C)COC(=O)CC(C)C (stereo unspecified)
outcome [18]: inactive
outcome [2]: inactive
outcome [3]: inactive
outcome [4]: inactive
outcome [5]: inactive
outcome [6]: inactive
outcome [7]: inactive
outcome [8]: inactive
outcome [9]: inactive
outcome [11]: inactive
outcome [12]: inactive
outcome [13]: inactive
outcome [14]: inactive
outcome [15]: inactive
outcome [16]: inactive
outcome [17]: inactive
